Measurements reported in ChEMBL document CHEMBL3988442, “University of Dundee, Small-Polar-MMV Screening Library” (2021).
Hit rate of the full screen: of about 48,000 compounds, about 13,000 (27%) showed an effect of 50% or more. The list shows a part of the results.

System: Wolbachia pipientis
Assay: Anti-Wolbachia Cell-Based Screen
Assay type: functional
Set-up: scale not given: in the data most compounds retested in dose-response had high values
Conditions: 5 µM

Compound	Percent Effect
O=C(C1SCCc2sccc21)N1CCCCC1 (stereo not given)	1.977%
Cc1cc(CN(C)C(=O)C(c2ccccc2C)N(C)C)on1 (stereo not given)	-6.719%
CN1CCCN(c2nccc(-c3c[nH]c4ccc(Br)cc34)n2)CC1	88.95%
CCOC(=O)NC1CCCN(Cc2ccc(-n3cncn3)c(C)c2)C1 (stereo not given)	8.303%
COCCO[C@H]1CCN(c2cc(OC)ncn2)[C@H]1Cc1cccnc1.O=C(O)C(F)(F)F	-7.888%
CCOc1ccc(C#N)cc1NC(=O)N1CCOC(C(N)=O)C1 (stereo not given)	8.32%
NC(=O)CN1CCC(C(=O)NCc2ccc3c(c2)OCCCO3)CC1	-4.067%
COCCN1CCCc2sc(C(=O)NCC3CCCO3)nc21 (stereo not given)	104.4%
CCN(CCc1nccs1)C(=O)c1ncoc1C	-4.771%
CCc1noc(CS(=O)(=O)CC(=O)N2c3ccccc3CC2C)n1 (stereo not given)	1.089%
CC1c2ncc(CNC(=O)C3CC3)n2CCN1Cc1ccncc1.O=C(O)C(F)(F)F.O=C(O)C(F)(F)F (stereo not given)	104.7%
O=C(C1CCS(=O)(=O)CC1)N1CCC(Cc2ccc(F)cc2)CC1	-5.215%
CC(C)Cc1noc(CN2CCCN(C(=O)c3cccc(Cl)c3)CC2)n1	-52.16%
CCCc1noc(CN2CCC(N(C)Cc3nnc(C4CC4)o3)C2)n1 (stereo not given)	109.8%
Cc1c[nH]c(C(=O)N2CCC(c3nnc(CN(C)CCO)n3C)CC2)c1	-9.354%
Cc1ccc2c(c1)OC(C)(C)CC2NC(=O)C1CCN(S(C)(=O)=O)CC1 (stereo not given)	-7.671%
O=C1NCC(C(=O)Nc2ncc(Cc3cccc(F)c3)s2)N1 (stereo not given)	100.2%
O=C(NCc1cccs1)C1CCN(c2cc(-n3ccnc3)ncn2)CC1	-1.807%
COCC1CN(Cc2cc(C)on2)Cc2cn(C)nc21 (stereo not given)	6.327%
Cc1cccc(NC(=O)CN(C)C(=O)c2ccc(-n3cccc3)nc2)n1	6.082%
COCCN1C[C@H]2CC[C@@H]1CN(C(=O)CCc1c(C)nn(C)c1C)C2	8.536%
COc1ccc(CN(CCC#N)CCN2CCOCC2)cc1OC	124%
CN(Cc1csc(-c2ccccc2)n1)Cc1ncccc1C(=O)O	4.154%
CCS(=O)(=O)CCSc1ccc(Br)cc1	61.96%
Cc1cccc2c1nc(COCC(=O)O)n2-c1cnc(N)cn1	0.6066%

Compound	Percent Effect
CCOc1cc(C)nc(N2CCN(C(=O)c3cc(Cl)c[nH]3)CC2)n1	4.417%
COCC(c1ccccn1)N(C)C(=O)c1cc(-c2ccc(O)cc2)n[nH]1 (stereo not given)	-10.51%
Cc1nn(C)cc1CN1CCc2c(nc(-c3ccccn3)[nH]c2=O)C1	96.61%
O=C(CN1CC(c2nc(-c3ccco3)no2)C1)NCC1CCCO1.O=C(O)C(=O)O (stereo not given)	8.836%
CC(=O)N1CCC(C(=O)Nc2nc(C3CC3)cs2)CC1	19.21%
COc1ccccc1CNC(C)c1cnc2cc(C)nn2c1C (stereo not given)	-25.88%
COc1cccc(S(=O)(=O)N2C[C@@H](O)[C@H](N(C)C)C2)c1	179.9%
Cc1cccc(CN2CCC(c3nnsc3S(C)(=O)=O)CC2)c1	168.1%
Cc1noc(C)c1CN1CCc2ncnc(-c3ccoc3)c2CC1.O=C(O)C(F)(F)F	108.1%
CC(C)c1nc(C2CCCN2CCOCC2CC2)no1 (stereo not given)	114%
CCNS(=O)(=O)c1ccc(C)c(C(=O)N(C)Cc2ccccc2C)c1	-10.61%
CCOc1ccccc1C(C(=O)O)N(C)Cc1cc(C)[nH]n1 (stereo not given)	105.4%
COc1ccccc1N1CCC(N2CCOC(C(F)(F)F)C2)CC1 (stereo not given)	10.11%
Cc1ccc(CN2CCOC3(CCN(C(=O)C4CC=CC4)CC3)C2)cc1.O=C(O)C(F)(F)F	15.78%
O=S(=O)(C1CC1)N1CCC2(CC1)COC(COc1ccccn1)C2 (stereo not given)	3.051%
CN(C)c1ncc2c(n1)N(C)CCN(CC1CC1)C2=O	109.4%
CCS(=O)(=O)N1CC[C@]2(C[C@@H](OCC3CC3)CO2)C1	-6.112%
Cc1nc2ccc(CN3CC4(CCOC4)CCC3=O)cc2[nH]1 (stereo not given)	9.533%
Cn1cnc(S(=O)(=O)N2CCO[C@H]3[C@H](OCC4CC4)CC[C@@H]32)c1	-0.8778%
CN1CCO[C@@H]2CN(S(=O)(=O)c3ccccc3)CC[C@@H]2C1.O=C(O)C(F)(F)F	-5.775%
CC(C)C(C)NC(=O)CCN1C(=O)CCc2cc(F)ccc21 (stereo not given)	-7.908%
N#Cc1ccc(SCCOCCO)c(F)c1	-11.88%
CN(C)C(=O)CNC(=O)c1ccc2c(-c3nccs3)noc2c1	-0.7255%
NC(=O)c1cccc(C(=O)N2CCCC(n3ccnc3)C2)c1 (stereo not given)	111.9%
Cc1nn(C)c(Cl)c1C1CCCN1Cc1ccccn1 (stereo not given)	85.99%

Compound	Percent Effect
COc1cccc([C@@]2(O)CC[C@@H]3CN(C(=O)c4cn(C)nc4C)C[C@@H]32)c1	91.14%
CC(C#N)CSc1ccccc1NCC(=O)Nc1ccccc1 (stereo not given)	-8.038%
Cc1nc2c(c(NCC(O)C(F)(F)F)n1)CCNCC2 (stereo not given)	-4.402%
Cc1c(C(=O)O)nnn1-c1cccc2cccnc12	-7.776%
Cc1[nH]c2ccc(Cl)cc2c1CCNc1ncnc2c1CCNC2	12.31%
Cc1cc(C(=O)NCC(F)(F)F)c2c(C3CCCN3)noc2n1 (stereo not given)	103.2%
Cc1ncc2c(n1)CN(CC(=O)Nc1ccncc1)CC2	3.82%
Cc1c(C2CCCN(C(=O)Cc3ccccn3)C2)n2c(nc1=O)CCC2.Cl (stereo not given)	-12.52%
Cn1c(CCNC(=O)C2CCCN(C3CCOCC3)C2)n[nH]c1=O (stereo not given)	-0.6939%
CCN(CC)[C@H]1C[C@@H](Cc2cc(CO)on2)C1(C)C	-1.281%
c1ccc2oc(N3CCCC4(CCOC4)C3)nc2c1 (stereo not given)	-10.39%
Cc1ccc2c(c1)C(=O)CC1(CCN(Cc3ccccc3)CC1)O2	106.6%
Cc1ccc(CN2C[C@@H](C(=O)O)[C@H](c3ccccn3)C2)o1	12.21%
Cc1cccc(CN2CC[C@@H]3O[C@@H](C(=O)N4CCN(C)CC4)C[C@@H]32)c1	93.61%
CCc1ncc(C(=O)NCCNc2ccncc2)s1	82.39%
O=C(Cc1ccco1)N1CCC2(CCOCC2COCC2CC2)CC1 (stereo not given)	-44.1%
NC(=O)CN(CC(=O)NCc1cc(F)cc(F)c1)C1CCCC1	2.456%
COCc1cn(CC2CCN(Cc3nc(C)c[nH]3)CC2)nn1	122.2%
Cc1[nH]nc(CCC(=O)NCC2COc3ccccc3C2)c1C (stereo not given)	-76.22%
CC(=O)N1CCN(C(=O)C(C)n2cncn2)CC1 (stereo not given)	5.614%
CC(C)c1noc(CN(C)C(=O)c2ccccc2-c2nc[nH]n2)n1	-15.19%
O=c1[nH]c(-c2ccncc2)ncc1-c1ccnc(N2CCOCC2)n1	98.38%
CC(C)(C)NC(=O)C1CSCN1S(=O)(=O)c1ccc(F)cc1 (stereo not given)	5.212%
c1ccc2c(N3CCCCC3)cnnc2c1	-32.94%
Cc1ccccc1C(CNC(=O)CSc1nnc(N)s1)N(C)C (stereo not given)	-0.498%

Compound	Percent Effect
Cn1ccc(C(=O)N2CCCC(Cc3cccc4ncccc34)C2)n1 (stereo not given)	-23.19%
O=C(O)C(F)(F)F.O=C(c1ccccc1F)N1C[C@@H]2COC[C@]2(COCc2cccnc2)C1	3.343%
Cl.Cl.O[C@@H]1C[C@@](CNCC2CCCC2)(COc2cccnc2)C[C@@H]1O	-14.64%
Cc1nn(CCO)c(C)c1CNCc1cccnc1N(C)C	113.9%
Cc1n[nH]c(C)c1CCNC(=O)C1CCCN(CC(N)=O)C1 (stereo not given)	-16.53%
CCS(=O)(=O)N1CCC(OC)c2ccccc2N(CC(=O)NC)C(=O)C1 (stereo not given)	115.1%
Cn1cc(C(=O)NC[C@@H]2OC[C@H]3CN(S(C)(=O)=O)CC[C@H]32)cn1	-9.663%
Cc1nc(N(C)C)nc(N(C)CCc2ccncc2)c1C	13.66%
O=C(c1ccc(=O)[nH]n1)N1CC(c2nc(Cc3ccccc3)no2)C1	-16.23%
Cc1ccccc1C(=O)N1CCOC2(CNCCOC2)C1 (stereo not given)	-17.32%
COc1ccc(C(=O)O)cc1-c1cccc(C(C)N(C)C)c1 (stereo not given)	-0.7125%
COc1cccc(CC2(C(=O)O)CCN(c3ccc(Cl)cn3)CC2)c1	-33.64%
COc1cccc2c1OCC(C(=O)NC1CCN(S(C)(=O)=O)CC1)C2 (stereo not given)	11.83%
Cc1cnc(NCC(C)(C)N2CCCCC2)nc1	1.17%
Cc1nc(C)n(CC2CCCN(Cc3ccc(F)cc3C#N)C2)n1 (stereo not given)	96.96%
CS(=O)(=O)NC1CCCN(C(=O)c2cccnc2)C1 (stereo not given)	108.4%
COc1cc2c(cc1CNCc1ccnc(-n3cccn3)c1)OC(C)C2.Cl (stereo not given)	-0.5391%
Cc1noc(OCc2csc(C)n2)n1	2.505%
NS(=O)(=O)c1cc(C(=O)N2CCCC(n3ccnc3)C2)cs1 (stereo not given)	104.4%
O=C(Cc1csc(-c2nnc[nH]2)n1)N1CCCC1Cn1cccn1 (stereo not given)	1.097%
c1csc(-c2nc(CN3CCOC(Cn4cncn4)C3)cs2)c1 (stereo not given)	-0.6055%
CCC(C(=O)NCc1ccncc1)N(c1cccc(C)c1)S(C)(=O)=O (stereo not given)	-0.3468%
Cc1nc(CCCNC(=O)C2CC(=O)N(C3CC3)C2)sc1C (stereo not given)	0.5008%
O=C(CN1CCCC(c2noc(C3CC3)n2)C1)N1CCCC1 (stereo not given)	-17.34%
Cc1cc(C)n(CC(C)CNC(=O)N(C)Cc2ccco2)n1 (stereo not given)	23.18%
